Hits are enriched below; roughly 11% of the tested compounds scored in any of these assays.
PNC assembly inh: blocks assembly of the perinucleolar compartment. PC3M PTB-GFP, PNC prevalence imaging, 16 h; hits give low values. hit rate 3.1% among 140,000. AID 2417. activity change (PNC), negative = inhibition, % at 10 µM;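 active means readout at or below -70, meaning at least 70% loss of cells showing the perinucleolar compartment, a nuclear body marking cancer cells; inconclusive means readout between -30 and a set limit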;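 further: plate controls were DMSO wells for no effect and camptothecin positive control wells for full effect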
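Compounds are pinned in duplicate onto adhered PC3M cells stably expressing GFP-tagged PTB and incubated 16 h at 37 C. Cells are then fixed, nuclei stained with Hoechst, and PNC-positive cells counted.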
IMPase Li cell: IMPase inhibition in cells with lithium potentiation | Potency, µM (top dose mostly 59.4 µM), without a hit: at the top dose activity, negative = IMPase inhibition, actives largely listed as inhibitors | CHO-M1 cells, IP1 TR-FRET (IP-One), carbachol + lithium | hit rate 0.35% among 210,000 | AID 1457; active means well fitted curve in the direction sought with a large enough effect; inconclusive means small, poorly fitted or top-dose-only effect, or another doubt; inactive means no such curve, though single readings can be large; an effect the other way counts as inactive or inconclusive;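 further: IP1 builds up when IMPase is blocked and the TR-FRET signal falls; potency means the concentration at half of the fitted maximal effect; plate controls were basal vehicle for no effect and high inhibitor control for full effect; nearly all actives have a fitted effect of over 50% in size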
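Lithium-sensitised IP1 accumulation assay; M1-expressing CHO cells treated 30 min at 37C with compound. Competitive antibody detection by time-resolved FRET followed a 10 min room-temperature lysis step.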
ALDH1A1 inh: inhibitors of human aldehyde dehydrogenase 1A1; P00352; AID 1030; hit rate 7.3% among 220,000; Purified ALDH1A1, NADH fluorescence, propionaldehyde substrate; Potency, µM (series often up to 75.3 µM), inactives show top-dose activity, negative = inhibition, hits mostly inhibitors;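 further: potency means the concentration at half of the fitted maximal effect; plate controls were no enzyme wells and a reference inhibitor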
IMPase cell inh: IMPase inhibition in cells; 120,000 tested, under 10 active; inhibition (IP1 accumulation), % at 46.1 µM; P97697; CHO-M1 cells, IP1 accumulation, HTRF TR-FRET ratio; active means well fitted curve in the direction sought with a large enough effect in the signal ratio, not every such curve was filed as active; inconclusive means small, poorly fitted or top-dose-only effect, or a change in a side signal; inactive means no such curve, though single readings can be large or run the other way; the % refers to the signal ratio;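 further: cells stimulated with carbachol in lithium chloride buffer; plate controls were DMSO basal wells for no effect and reference inhibitor wells for full effect; higher means more IMPase inhibition seen as more IP1 and lower FRET ratio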
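Measured: the HTRF emission ratio (665/620 nm) plus the 620 nm donor channel, each fitted to the Hill equation to give AC50. Cells were CHO-M1 given compounds up to 46 uM and a 30 min carbachol stimulation at 37C.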
HPGD block: inhibitors of human 15-hydroxyprostaglandin dehydrogenase (HPGD); P15428; hit rate 4.3% among 150,000; Potency, µM, for the others: top-dose activity change, negative = inhibition, most hits filed as inhibitors; purified HPGD, NADH fluorescence kinetic, PGE2 substrate; further: potency means the concentration at half of the fitted maximal effect
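20 nM HPGD preincubated 15 min at room temperature with compound in 50 mM Tris-HCl pH 8, 0.01% Tween 20. Started with 1 mM NAD+ and 30 uM prostaglandin E2; NADH fluorescence (360/450 nm) read 5 times over 30-s intervals, last minus first.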
12-hLO inh: 12-hLO (ALOX12) enzyme inhibition; P18054; purified 12-hLO, xylenol orange hydroperoxide absorbance; Potency, µM (doses to about 57.1 µM), inactives show at the highest dose activity change, negative = inhibition, most hits filed as inhibitors; hit rate 0.12% among 150,000; AID 1452; active means well fitted curve in the direction sought with a large enough effect; inconclusive means small, poorly fitted or top-dose-only effect, or another doubt; inactive means no such curve, though single readings can be large; an effect the other way counts as inactive or inconclusive; further: potency means the concentration at half of the fitted maximal effect; nearly all actives have a fitted effect of over 55% in size
Target sequence (P18054 whole entry, looked up): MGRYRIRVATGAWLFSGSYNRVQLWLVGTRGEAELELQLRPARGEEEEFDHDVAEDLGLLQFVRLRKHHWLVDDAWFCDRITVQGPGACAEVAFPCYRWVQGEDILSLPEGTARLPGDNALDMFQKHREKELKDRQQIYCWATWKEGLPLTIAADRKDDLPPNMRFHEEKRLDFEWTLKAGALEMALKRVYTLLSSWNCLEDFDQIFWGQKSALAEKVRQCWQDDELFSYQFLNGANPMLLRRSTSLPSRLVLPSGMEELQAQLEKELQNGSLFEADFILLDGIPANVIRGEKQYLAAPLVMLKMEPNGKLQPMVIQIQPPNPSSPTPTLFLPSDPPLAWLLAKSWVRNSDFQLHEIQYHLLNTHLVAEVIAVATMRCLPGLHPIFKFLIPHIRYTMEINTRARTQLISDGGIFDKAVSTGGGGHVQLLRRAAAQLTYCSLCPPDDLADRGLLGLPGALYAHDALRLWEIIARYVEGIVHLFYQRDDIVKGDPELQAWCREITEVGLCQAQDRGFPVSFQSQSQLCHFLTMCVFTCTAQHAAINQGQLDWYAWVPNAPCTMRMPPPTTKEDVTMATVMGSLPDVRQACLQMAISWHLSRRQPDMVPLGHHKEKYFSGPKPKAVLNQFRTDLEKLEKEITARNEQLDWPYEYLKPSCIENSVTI
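Hydroperoxide formation by human 12-lipoxygenase from 40 uM arachidonic acid was followed colorimetrically via ferric-xylenol orange complex, using the 573/405 nm absorbance ratio. Enzyme concentration was 150 nM, with 30 min reaction at room temperature.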
The depositor's hits bear a star; ? = inconclusive; · = not tested or not shown; [ ] = remark or other dose. Unless noted, the call rests on the fitted dose curve; in most records, active means well fitted inhibition curve with a large enough effect (not every such curve was filed as active); inconclusive means small, poorly fitted or top-dose-only effect, or another doubt; inactive means no such curve, though single readings can be large or run the other way. Unless noted, on the % scale 0 is the no-effect control and ±100 the full control effect.

SMILES	PNC assembly inh	IMPase Li cell	ALDH1A1 inh	IMPase cell inh	HPGD block	12-hLO inh
CN(C)CCCN(C(=O)c1cccs1)c1nc(-c2ccccc2)cs1	-16.6	51.5%[38.3 µM]	-1.4%	12.6	-2.6%	8.1%
CCC(C)c1ccc(OCCN2CCCC2)cc1 (stereo not drawn)	43.8	1.8%[38.3 µM]	?	1.6	-3.5%	9.4%
CN(C)CCNc1nc2c(c(=O)[nH]c(=O)n2C)n1CC(O)COc1ccc(Cl)cc1Cl (stereo not drawn)	-19.0	6.1%[38.3 µM]	?	1.9	22.4µM*	-9.3%
O=C(Nc1ccccc1)N1CCC2(CC1)CCN(C(=O)c1cccc(F)c1)CC2	·	-5.3%	1.7%	·	-5.4%	0.0%
CCNc1nc(NC(C)C)nc(N(n2cnnc2)S(=O)(=O)c2ccc(C)cc2)n1	83.4	16.7%	2.24µM*	·	-6.9%	-4.9%
COc1ccc(C2=NOC(C(=O)NCc3ccc(F)cc3)C2)cc1OC (stereo not drawn)	-95.7*	21.1%[38.3 µM]	6.3%	1.4	-7.7%	-3.7%
COC(=O)C1C(C)OC(=O)NC1c1ccccc1 (stereo not drawn)	·	·	6.8%[13.5 µM]	·	·	·
CCC(=O)N(Cc1ccco1)c1nc(-c2cc(OC)ccc2OC)cs1	-100.0*	15.8%	-1.3%	-8.9	-13.9%	-0.5%
O=C1Cn2c(nc3ccccc32)N1c1ccccc1F	-101.6*	18.8%[38.3 µM]	6.2%	0.8	-3.0%	2.1%
CCC(C)C1/C=C\CCCC(=O)N1Cc1ccc(C)cc1 (stereo not drawn)	·	8.3%	-7.2%	·	-10.5%	-5.5%[0.00818 µM]
N#C/C(=C\c1ccccc1OCc1ccc(C(=O)O)cc1)C(=O)Nc1ccc(O)cc1	·	4.4%	5.62µM*	·	·	·
COc1cc(/C=N/NC(=O)COc2cccc(F)c2)ccc1OS(=O)(=O)c1ccc(C)cc1	7.5	7.1%	8.91µM*	·	-22.4%	-3.6%
Cc1onc(-c2ccccc2)c1C(=O)Nc1nc2c(s1)CCCC2	36.4	12.3%[38.3 µM]	?	-6.5	-14.4%	-12.7%
CCc1nc2ccccc2c(=O)n1NC(=O)c1c(O)c2cccc3c2n(c1=O)CCC3	-83.4*	-5.8%[38.3 µM]	15.6%	-2.2	-13.4%	-2.7%
O=C(C(=O)N1CCOCC1)c1cn(CC(=O)N2CCc3ccccc3C2)c2ccccc12	·	2.6%	20µM*	·	·	·
Cc1nc2cc(C(=O)NCc3cccnc3)ccc2n1-c1ccc(F)cc1F	·	-3.8%	2.4%	·	·	·
COc1ccc(/C=C2/CCc3ccccc3C2=O)cc1OC	-13.8	6.2%	-13.9%	·	-15.8%	-1.9%
COc1cccc2c(=O)n(CC(=O)Nc3cccc(F)c3)ccc12	9.6	14.1µM*	?	-22.9	?	-4.0%
CC1=C(C(=O)Nc2ccc(Cl)cc2)C(c2cccs2)n2nc(SCc3cccc(Cl)c3)nc2N1 (stereo not drawn)	·	·	·	-1.1	·	·
S=c1[nH]nc(-c2cccnc2)n1/N=C/C=C/c1ccco1	·	3.1%	?	·	·	·
CCN1C(=O)c2cccc3c(S(=O)(=O)N(C(=O)c4ccncc4)c4ccc(OC)cc4)ccc1c23	-84.8*	7.5%	?	·	?	0.4%
CCOc1cc(CNc2ncc(-c3ccc(OC)cc3)n2C)ccc1O	50.4	21.0%[38.3 µM]	14.1µM*	-4.5	-6.6%	-7.1%
N#CCCN(Cc1cccnc1)C(=S)NC(=O)c1ccco1	·	10.9%	11.2µM*	·	·	·
CC1CCCN(C(=O)c2ccc3nc[nH]c3c2)C1 (stereo not drawn)	37.7	-19.0%[38.3 µM]	?	3.6	2µM*	5.1%
C/C=C/C=C/C=O	·	-11.2%	25.1µM*	·	-8.1%	-5.1%
SMILES	PNC assembly inh	IMPase Li cell	ALDH1A1 inh	IMPase cell inh	HPGD block	12-hLO inh
COc1ccccc1CNC(=O)c1ccc(CNc2c(N3CCCC3)c(=O)c2=O)cc1	25.3	2.5%	3.2%	-5.0	-28.9%	1.6%
CC(CCC(=O)O)C1CCC2C3C(O)C[C@@H]4CC(O)CC[C@@]4(C)C3CC(O)[C@]12C (stereo partly drawn)	·	-2.7%	-0.2%	·	1.7%	2.1%
O=C(c1ccccc1)N1CCN(c2ccc(Cl)cc2)CC1	-8.7	19.4%[38.3 µM]	14.1µM*	-5.3	-27.7%	-23.9%
CCCc1cc(C(=O)Nc2sc(C)c(CC)c2C#N)no1	8.5	22.0%[38.3 µM]	28.2µM*	-6.1	-26.2%	-3.4%
O=C1C(=O)c2ccc(-c3ccccc3)cc2-c2ccccc21	-105.1*	15.9%	1.3%	?	-11.8%	2.3%
O=C(c1cccc(F)c1)N1CCC2(CC1)CCN(c1ccc(-c3ccccc3)cc1)CC2	·	4.3%	-6.7%	·	3.7%	3.3%
COC(=O)CN1C(=O)S/C(=C/c2cc(C)n(C)c2C)C1=O	?	-8.6%[38.3 µM]	14.1µM*	12.6	-1.2%	-11.4%
CC(C)CCNC(=O)CNC(=O)c1cccs1	-10.3	-14.3%[38.3 µM]	4.9%	1.2	-1.3%	1.7%
COc1cccc(Cn2c(=O)c(-c3ccc(F)c(F)c3)nc3cncnc32)c1	·	-0.5%	9.4%	·	-20.8%	-3.2%
Cc1ccccc1OCC(O)Cn1c(SC(C)C)nc2c1c(=O)[nH]c(=O)n2C (stereo not drawn)	?	6.0%[38.3 µM]	7.08µM*	-1.1	14.1µM*	-20.9%
COC(=O)c1ccc(C=O)cc1	·	-13.8%	8.91µM*	·	-10.9%	4.9%
Cc1cccc(OC(=O)n2c(=S)oc3cc(Cl)ccc32)c1	7.0	-9.2%	3.55µM*	4.1	-19.3%	-2.5%
c1ccc(CSc2nnc(-c3cccnc3)o2)cc1	-23.2	-5.0%	-3.2%	?	-23.8%	3.4%
CCOc1ccc(/C=C(\C#N)C(=O)Nc2sc3c(c2C(=O)OC)CCC3)cc1OC	·	·	·	-20.9	·	·
CC1(C)[C@H]2CC[C@]1(C)[C@@H](OC(=O)C[N+]1(C)CCOCC1)C2	·	·	4.0%	·	·	·
COc1ccccc1CNc1ccnc(-c2ccc3c(c2)OCO3)n1	·	-0.9%	0.4%	·	-8.0%	-7.6%
CC(C)(C)n1nnnc1CN1CCN(C2CCCC2)CC1	?	8.8%	2.1%	5.4	-3.8%	-3.0%
Cc1ccccc1OCCN1C(=O)c2ccccc2C1=O	-15.2	9.4%[38.3 µM]	7.6%	0.4	28.2µM*	-6.2%
Cc1cc(C(=O)CN(Cc2ccc(F)cc2)S(=O)(=O)c2ccc3c(c2)OCCO3)c(C)n1C	-22.0	10.0%[38.3 µM]	?	1.9	-11.9%	-10.5%
Nc1c(C(=O)Nc2ccccc2)sc2nc3c(c(-c4ccco4)c12)CCC3	23.7	-3.0%[38.3 µM]	-7.0%	?	-3.8%	-5.8%
CCC(C)NC(=O)CO/N=C/c1ccc(C(=O)OC)cc1 (stereo not drawn)	13.6	22.6%[38.3 µM]	3.8%	-3.1	-20.8%	-1.9%
COCCn1nnnc1C(c1ccc(OC)cc1OC)N1CCN(c2ccccc2)CC1 (stereo not drawn)	18.6	41.9%[38.3 µM]	7.94µM*	15.6	-18.3%	6.5%
COCCN(CCOC)c1nc(C)nc2c1nc(-c1ccccc1)n2CC1CCN(C)CC1	·	5.9%	?	·	?	-2.0%
COc1ccc(S(=O)(=O)N(C)c2ccc(C(=O)NC3CCCC3)cc2)cc1	·	11.5%	-7.5%	·	·	·
Cc1sc2ncnc(N/N=C/c3ccccc3O)c2c1C	?	-8.0%	-3.4%	·	-18.8%	-0.1%
CSc1ccc(C(=S)N2CCN(C)CC2)cc1	33.9	7.9%	31.6µM*	-1.2	28.2µM*	-2.3%

Compound activity from PubChem.
